The list is not random: actives were taken first. Their share in the collection is about 6.1%.
15-hLO inh – 15-hLO (ALOX15) enzyme inhibition. Potency, µM (highest dose often 57.1 µM), for the others: at the highest dose activity change, negative = inhibition, most hits filed as inhibitors. purified 15hLO-1, xylenol orange hydroperoxide absorbance. 74,000 compounds, 1.4% hits; further: nearly all actives have a fitted effect of over 55% in size
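Purified human 15hLO-1 (40 nM) in 25 mM Hepes pH 7.5, 0.01% Triton X-100, preincubated 15 min RT with compound, then 50 uM arachidonic acid for 6 min. Hydroperoxide read by ferrous/xylenol orange, 30 min; 573/405 nm absorbance ratio gave progress.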
Luciferase inh – firefly luciferase inhibition; P08659; purified firefly luciferase, luminescence, 8 min; Potency, µM (top dose mostly 57.1 µM), inactives show at the highest dose activity change, negative = inhibition, usual class: inhibitors; 72,000 compounds, 2.2% hits; AID 411; further: nearly all actives have a fitted effect of over 40% in size
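Compounds were tested as concentration series (qHTS) against purified P. pyralis luciferase with luciferin and 10 uM ATP in 50 mM imidazole pH 7.2, 50 mM KCl, 7 mM MgCl2, 0.01% Tween 20, 0.05% BSA. Luminescence was read after 8 min at ambient temperature.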
ERK AVP block – vasopressin-driven ERK pathway inhibition. HEK293-V1b, vasopressin-stimulated pERK AlphaScreen. AID 995. Potency, µM (highest dose often 57.5 µM), for the others: at the highest dose activity, negative = inhibition, most hits filed as inhibitors. 72,000 compounds, 0.99% hits; further: nearly all actives have a fitted effect of over 55% in size
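V1b-HEK293 cells; cpd 30 min 37C; 25 nM vasopressin 5 min; lyse 10 min; AlphaScreen beads 5 hr RT. Normalized to DMSO basal and 25 nM vasopressin; AC50 by Hill fit.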
Tau fil binding – tau filament binding; P10636; 71,000 compounds, 2% hits; Potency, µM (top dose mostly 57.1 µM), for the others: top-dose activity change, negative = inhibition; recombinant tau filaments, thioflavin S fluorescence, 15 h; filaments grown with octadecylsulfate alongside compound; AID 596;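 further: actives lower thioflavin S fluorescence by blocking filaments or displacing dye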
Target sequence (P10636 whole entry, looked up): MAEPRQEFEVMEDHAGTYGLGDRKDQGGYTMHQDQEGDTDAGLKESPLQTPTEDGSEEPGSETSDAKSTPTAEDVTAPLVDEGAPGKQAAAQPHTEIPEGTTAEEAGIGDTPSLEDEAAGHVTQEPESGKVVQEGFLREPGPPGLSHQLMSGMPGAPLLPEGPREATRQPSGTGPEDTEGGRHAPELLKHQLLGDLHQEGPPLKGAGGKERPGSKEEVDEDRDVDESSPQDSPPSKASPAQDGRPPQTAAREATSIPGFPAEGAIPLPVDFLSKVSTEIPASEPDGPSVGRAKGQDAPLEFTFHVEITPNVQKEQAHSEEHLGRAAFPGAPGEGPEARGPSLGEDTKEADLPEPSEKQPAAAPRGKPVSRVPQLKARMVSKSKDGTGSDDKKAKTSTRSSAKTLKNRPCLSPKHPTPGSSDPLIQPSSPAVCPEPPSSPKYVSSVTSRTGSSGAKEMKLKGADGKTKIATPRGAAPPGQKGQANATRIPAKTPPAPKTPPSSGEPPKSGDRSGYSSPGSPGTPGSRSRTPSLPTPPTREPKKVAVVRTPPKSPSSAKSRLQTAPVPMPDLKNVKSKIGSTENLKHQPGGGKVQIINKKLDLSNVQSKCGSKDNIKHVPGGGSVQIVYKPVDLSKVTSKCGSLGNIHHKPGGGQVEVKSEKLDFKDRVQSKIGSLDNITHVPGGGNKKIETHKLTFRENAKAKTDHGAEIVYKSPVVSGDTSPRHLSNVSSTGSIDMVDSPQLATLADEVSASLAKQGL
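Read-out: ThS fluorescence, 450 nm excitation/510 nm emission; lower signal marks blocked filament formation or displaced dye. Tau at 1 uM with 30 uM ODS, 10 uM ThS, 5 mM DTT, 100 mM NaCl, 10 mM HEPES pH 7.4; 15 h, 37 C.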
Hsp90 Hop PPI – changes Hsp90-Hop TPR2A binding signal, up or down. AlphaScreen TPR2A-His6 binding biotin-Hsp90 C-terminal peptide. Potency, µM (doses to about 57 µM), for the others: at the top dose activity change, negative = inhibition. 71,000 compounds, 0.44% hits; active means well fitted curve in either direction with a large enough effect; inconclusive means small, poorly fitted or top-dose-only effect, or another doubt
Bst PK mod – modulators of Bacillus stearothermophilus pyruvate kinase; purified pyruvate kinase, luminescence ATP production; ribose 5-phosphate activator present at AC10; Potency, µM; 51,000 compounds, 1.2% hits; in the data active means potency below about 11 µM; inconclusive means mostly about 12 µM to 25 µM;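 the screen sought inhibitors and activators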;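 further: scaled between full activation by ribose 5 phosphate and full inhibition by luteolin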
* marks the source's active call; other numbers are inactive results; i = inactive; ? = inconclusive; . = not tested or not shown; ! = not active in a repeat; [ ] = dose if it differs, or a comment. Unless noted, the call rests on the fitted dose curve; in most records, active means well fitted curve in the direction sought with a large enough effect; inconclusive means small, poorly fitted or top-dose-only effect, or another doubt; inactive means no such curve, though single readings can be large; an effect the other way counts as inactive or inconclusive. Unless noted, on the % scale 0 is the no-effect control and ±100 the full control effect; potency means the concentration at half of the fitted maximal effect.

SMILES | 15-hLO inh | Luciferase inh | ERK AVP block | Tau fil binding | Hsp90 Hop PPI | Bst PK mod
O=C(CN1CCOc2ccccc21)NC1CCCCCCC1 | -6% | -2% | -21% | ? | -7% | .
N=C1C=CC=C2C1=NC1(CCCCC1)N2O | -13% | -7% | ? | 16µM* | ? | .
O=C1c2ccccc2C(Cc2ccncc2)(Cc2ccncc2)c2ccccc21 | ? | 0% | -8% | ? | 2% | .
CC(C)(C)Nc1cccccc1=O | 7% | 4% | 11% | -1% | -1% | >57
COc1ccccc1CNc1ncnc2ccc(-c3cccc(NS(C)(=O)=O)c3)cc12 | 6% | 1%[2.29 µM] | 16µM* | 38% | -14% | .
CCN(CC)c1ccc(N)cc1 | -19% | . | ? | 13µM* | ? | .
O=C(CSc1nc(-c2ccco2)cc(C(F)(F)F)n1)Nc1ccc2c(c1)OCO2 | -6% | 2% | 8% | 153% | -3% | >57
CCCSc1nnc2n(C)c(=O)c3c4c(sc3n12)CCC4 | . | -1%[25.5 µM] | . | . | . | 4.7*
CCCn1c(-c2cccs2)nc2ccccc21 | -6% | 0% | -6% | 2% | -1% | >57
COCCn1c(COc2ccc(C)cc2)nc2ccccc21 | 6% | 13µM* | 12% | -9% | 6% | i
CCC1=C2CC[C@H]3C(=O)N(C)C(=O)[C@H]3[C@H]2[C@@]2(C)C(=O)N(CC3CC3)C(=O)N2C1=O | . | . | 16% | . | . | .
CN1C(=C2C(=O)OC(C)(C)OC2=O)Sc2ccccc21 | 6% | -19% | -20% | 12% | -2% | i
CCOc1ccc(-c2cc(CCCC(=O)NCCCOC)no2)cc1 | 17% | 16µM* | 2% | 16% | 0% | .
CCCCCOc1ccc(N2C(=O)CC(N(O)c3ccccc3)C2=O)cc1 (stereo not given) | -5% | 3% | -13% | 13µM* | -3% | >57
O=C(Nc1ccccc1O)c1ccccc1O | -15% | 20µM* | -25% | -4% | -1% | .
O=C(CN1CCCC1)N1c2ccccc2Sc2ccccc21 | ? | 0% | -8% | 20µM* | -7% | >57
O=C(COc1ccc2c(c1)CCC2)N1CCc2ccccc21 | -6% | 25µM* | -8% | 10% | 12% | >57
COc1ccc(-c2ccc(SCC(=O)N3CCOCC3)nn2)cc1 | -2% | 13µM* | -10% | 4% | -3% | i
COc1ccc(C2SCCN2S(=O)(=O)c2ccc(F)cc2)cc1OC (stereo not given) | -20% | 3% | 13µM* | -9% | 6% | >57
COc1ccc(Nc2ccnc3ccccc23)cc1 | -3% | -5% | -17% | 7.9µM* | -2% | i
CCc1cc(N2CCOCC2)cc2c1[nH]c1ccccc12 | -28% | -4% | -30% | 25µM* | -15% | .
COc1ccc(S(=O)(=O)N(C(C)=O)c2ccc3oc(=O)sc3c2)cc1 | 5µM* | -4% | 2% | -1% | -15% | >57
COCCNc1ccnc(-c2ccccc2C(F)(F)F)n1 | 7% | -6%[2.29 µM] | -2% | -21% | -3% | .
CCN(CC)CC[n+]1ccc2c(C)c3[nH]c4ccc(O)cc4c3c(C)c2c1 | ? | 0%[11.4 µM] | 18%[11.5 µM] | 4µM* | ? | .
Cc1c(C(=O)N2CCc3ccccc3C2)sc2nc(-c3ccccc3)cn12 | -11% | -1% | 2% | 28% | -7% | >57
SMILES | 15-hLO inh | Luciferase inh | ERK AVP block | Tau fil binding | Hsp90 Hop PPI | Bst PK mod
COC(=O)c1ccccc1NC(=O)c1ccc(F)cc1 | 17%[25.6 µM] | 2% | 12% | ? | 14% | .
O=C1C(SCCO)=C(SCCO)C(=O)c2ccccc21 | -18%[25.6 µM] | -1% | 16µM* | 5µM*! | ? | .
COP(=O)(OC)OC(c1ccc(Cl)cc1)P(=O)(OC)OC (stereo not given) | ? | . | 2% | . | . | .
CCn1c(N2CCN(C(=O)C34CC5CC(CC(C5)C3)C4)CC2)nc2ccccc21 | 3% | -1% | -22% | 3% | 1% | >57
O=C(/C=C\c1ccc(O)c(O)c1)O[C@H]1C[C@@](O)(C(=O)O)C[C@H](O)[C@@H]1O | . | -1%[11.4 µM] | . | ? | -5% | .
O=c1oc2ccccc2cc1-c1nc2ccccc2o1 | 0% | 16µM* | 26% | -24% | 6% | ?
CS(=O)(=O)NCCC1=CCCCC1 | 20µM* | -1% | -9% | -12% | -3% | >57
c1ccc2c(-c3ccncc3)c[nH]c2c1 | 6% | -2% | 33% | -14% | 0% | i
CNc1oc(Cc2cccc3ccccc23)nc1C#N | -16% | 2% | -4% | 3% | -11% | ?
N#Cc1cccc(-c2nc(NCCN3CCOCC3)c3ccccc3n2)c1 | -1% | 0%[2.29 µM] | ? | 32% | -4% | .
CCCCCCCCCCCC1=C(O)C(=O)C=C(O)C1=O | 5µM* | -17% | 46% | 3.2µM* | ? | .
NC(N)=NCCC[C@H](NC(=O)CC1(CC(=O)N2CCN(C3c4ccccc4NC(=O)c4ccccc43)CC2)CCCC1)C(=O)NCCn1c(=O)n(-c2ccccc2)n(-c2ccccc2)c1=O (stereo not given in full) | 20µM* | . | -4% | . | . | .
COc1ccc(C(=O)N2CCC3(CCN(C)CC3)CC2)cc1 | 2% | 2%[11.4 µM] | -11% | 16µM* | -12% | .
Cc1ccc2c(c1)-c1c(ssc1=S)C(C)(C)N2C(=O)CSc1nncn1C | 16µM* | -2% | -11% | 7.9µM* | -28% | .
CN(C)C(=O)c1ccc(-c2ccc3ncnc(NCc4ccccc4)c3c2)cc1 | 13% | 0%[2.29 µM] | 25µM* | 6% | -1% | .
O=C(Nc1ccccc1)N1CCC(c2ccccc2)C1 (stereo not given) | 8% | 16µM* | 23% | 11% | -1% | .
CO[C@H]1COC(=O)[C@H]2CCCN2C(=O)C/C=C\[C@@H](C)[C@H](OC)COC(=O)[C@@H](OCc2ccccc2)/C=C\[C@@H]1C | 7%[11.4 µM] | 1%[11.4 µM] | -15%[11.5 µM] | . | . | .
CO[C@H]1COC(=O)C/C=C\[C@H](C)[C@@H](OC)COC(=O)C/C=C\[C@@H]1C | 6%[11.4 µM] | 0%[11.4 µM] | 26%[11.5 µM] | . | . | .
CCCCCCC#CC1C=CC(Oc2ccc(C=O)cc2)C(CO)O1 (stereo not given) | -5%[11.4 µM] | . | 12%[11.5 µM] | . | . | .
CCCn1c(C)nc2c(NCc3ccccc3)nc(C)nc21 | -22% | . | ? | -14% | -3% | .
Cc1ccc(-c2n[nH]c(=O)c3ccccc23)cc1N | -2% | 1% | -12% | -3% | -4% | >57
Cc1ccc(C(=O)OCc2nnc(-c3ccccc3)o2)o1 | 5% | -1% | 9% | -16% | -2% | >57
Cc1cc(C)n(-c2ccc(C(=O)Nc3sccc3C(N)=O)cc2)n1 | -8% | -29% | ? | -24% | -3% | i
N#Cc1c(/N=C/c2cccs2)sc2c1CCCCC2 | -10% | 2µM* | 16µM* | 13µM* | ? | 1.1*
COc1cccc(-c2cc3nc(-c4ccccc4)cc(N4CCC5(CC4)OCCO5)n3n2)c1 | -5% | -3% | -7% | 28% | 20µM* | .
COc1ccc2c(c1)Cc1sc(NC(C)=O)nc1-2 | -30% | 13µM* | -12% | ? | -13% | ?
